# Reference: PubChem BioAssay AID504329 (Southern Research Specialized Biocontainment Screening …, 2011)
# In all, about 340,000 compounds went through this assay and about 1,000 (0.29%) were called active. Rule as the data show it: inconclusive = inhibition above about 27% without an active follow-up result; inactive = below that. A selection follows. Entries with a potency or affinity are not part of this list.
# Experiment: NS1A inhibition, H1N1 influenza, cell based functional assay (AID 504329)
# Conditions: percent inhibition, at 12.5 µM, hits give high values
row,Structure (SMILES),inhibition
1,Cc1ccc(CNC(=O)CN2C(=O)CSc3ccc(S(=O)(=O)N4CCCCC4)cc32)cc1,2.97% (inactive)
2,COC(=O)c1ccc(CNC(=O)c2coc3ccccc3c2=O)cc1,-15.6% (inactive)
3,O=C(COc1ccc(Cl)cc1)NC1CCSC1=O (stereo not given),-5.86% (inactive)
4,O=C1CC(NNc2nc3ccccc3s2)C(=O)N1c1ccccc1 (stereo not given),2.74% (inactive)
5,O=C(COC(=O)C1CCC1)c1c[nH]c2ccccc12,-3.9% (inactive)
6,CCn1c(=O)[nH]c2cc(C(=O)N3CCN(c4ccccc4)CC3)ccc2c1=O,5.52% (inactive)
7,COc1cc2c(cc1OC)CN(c1nc(CN3CCOCC3)nc3sc4c(c13)CCCC4)CC2,4.39% (inactive)
8,O=C(NCC(c1ccco1)N1CCCCC1)c1ccc(S(=O)(=O)Nc2ccccc2)cc1 (stereo not given),-1.8% (inactive)
9,COc1ccc(-n2ccnc(SCC(=O)NC3CCCCC3)c2=O)cc1,-5.37% (inactive)
10,CCc1cccc2sc(NC(=O)C3CC3)nc12,-5.24% (inactive)
11,Nc1c(C=C2C=CC(=O)C=C2)c(=O)nc2snc(SCc3ccccc3)n12,11.3% (inactive)
12,C=CCOc1ccc(C(=O)c2ccccc2)c(OCC(=O)NC2(C#N)CCCC2)c1,5.71% (inactive)
13,COc1cccc2nc3cc(C)c(C)cc3nc12,1.36% (inactive)
14,COc1ccc2nc3cccc(OC)c3nc2c1,-1.33% (inactive)
15,OC(CN1CCN(c2ccc(C(F)(F)F)cn2)CC1)c1ccccc1 (stereo not given),-15% (inactive)
16,CC(C)(C)N(Cc1ccccc1)C(=O)COC(=O)c1ccc(S(=O)(=O)N2CCOCC2)cc1,-2.6% (inactive)
17,COc1ccc(C(=O)N/N=C(\c2ccccc2)c2ccccn2)cc1,6.37% (inactive)
18,COc1ccc(Nc2cc(C)c3ccccc3n2)cc1,-1.04% (inactive)
19,COc1cc(C2C3=C(CCCC3=O)Nc3[nH]n(-c4ccccc4)c(=O)c32)ccc1OC(C)=O (stereo not given),2.7% (inactive)
20,COc1ccc(N2CCN(CCC(N)=O)CC2)cc1,-4.44% (inactive)
21,NCCCN1CCN(c2ccccc2)CC1,11.2% (inactive)
22,Cn1c(C(=O)NCCCN2CCCCC2)cc2sccc21,8.28% (inactive)
23,CC1CCN(CCCNC(=O)c2cc3sccc3n2C)CC1,4.97% (inactive)
24,CC1(C)NC(=O)N(CC(=O)OCC(=O)c2ccc(F)cc2)C1=O,-8.13% (inactive)

row,Structure (SMILES),inhibition
1,CCOc1ccccc1N1CC(C(=O)Nc2cc(S(C)(=O)=O)ccc2Cl)CC1=O (stereo not given),-5.65% (inactive)
2,O=C(O)c1ccc(NCc2nc3ccccc3n2Cc2ccccc2)cc1,11.2% (inactive)
3,NNC(=O)c1sccc1OCc1ccc(Cl)cc1,0.97% (inactive)
4,Cc1noc(C)c1S(=O)(=O)Nc1ccccc1N1CCOCC1,0.87% (inactive)
5,O=C(CCNC(=O)c1ccc([N+](=O)[O-])cc1)Nc1nc2ccccc2[nH]1,-0.35% (inactive)
6,O=[N+]([O-])c1ccc(N=Nc2ccc(O)cc2O)cc1,-9.68% (inactive)
7,O=S(=O)(Nc1ccc(N=Nc2ccc(O)c3ccccc23)cc1)c1ccccc1,5.24% (inactive)
8,O=C1ON=C(c2ccccc2)/C1=C/c1ccc(-c2ccccc2[N+](=O)[O-])o1,-1.51% (inactive)
9,COc1ccc(-c2ccc(/C=C3\C(=O)N(c4ccccc4)N=C3c3ccccc3)o2)c([N+](=O)[O-])c1,10.3% (inactive)
10,CC(C)Cc1nnc(NC(=O)CCC(=O)NCc2ccccc2Cl)s1,-2.08% (inactive)
11,CC(=O)Nc1ccc2nc(NC(=O)COc3ccccc3Cl)sc2c1,-0.9% (inactive)
12,CC(C)Oc1cccc(C(=O)Nc2ccc(N3CCN(C)CC3)cc2)c1,-2.02% (inactive)
13,CN1CCN(c2ccc(NC(=O)Oc3ccccc3)cc2)CC1,17.8% (inactive)
14,COc1ccc(C(=O)Nc2ccc(N3CCN(C)CC3)cc2)cc1,1.09% (inactive)
15,C=CC(=O)Nc1cccc(Oc2ccnc3[nH]ccc23)c1,19.9% (inactive)
16,Cc1ccc(S(=O)(=O)N2CCN(C(=O)COC(=O)/C=C/c3ccccc3[N+](=O)[O-])CC2)c(C)c1,0.45% (inactive)
17,CC(NCC(=O)Nc1ccccc1C(=O)NC1CC1)c1cccs1 (stereo not given),-16.2% (inactive)
18,CCOC(=O)c1c(NC(=O)c2ccccc2)sc2c1CCc1ccccc1-2,-10.9% (inactive)
19,COc1ccc(OC)c2c1C(=O)C(Cl)=C(Cl)C2=O,24.7% (inactive)
20,COc1ccc2noc3c2c1C(=O)c1ccccc1-3,7.47% (inactive)
21,COCCN1C(=O)N[C@@H](c2ccccc2)[C@H](C(=O)OC)[C@H]1C,-12.7% (inactive)
22,CC1(C)Oc2ccc3ccc(=O)oc3c2C(/C=N/O)=C1Cl,-10.3% (inactive)
23,CC1(C)Oc2ccc3ccc(=O)oc3c2/C(=C/NNC(N)=O)C1=O,-7.94% (inactive)
24,Cc1ccc(NC(=O)NNC(=O)CN2C(=O)COc3ccccc32)cc1,-2.65% (inactive)

row,Structure (SMILES),inhibition
1,Cc1cccc(OC(=O)c2cccnc2)c1C,-8.58% (inactive)
2,CC(C)c1nnc(NC(=O)C2CCCN(C(=O)Nc3ccc(F)cc3)C2)s1 (stereo not given),-2.41% (inactive)
3,CCOC(=O)C1CCN(C(=O)C2CCC(=O)N(Cc3cccc(C(F)(F)F)c3)C2)CC1 (stereo not given),11.5% (inactive)
4,CC(=O)NCCn1c(C)cc2ccccc21,-2.59% (inactive)
5,Cc1cc2ccccc2n1CCNC(=O)C(C)C,4.98% (inactive)
6,O=C(OCc1ccccc1F)c1cc([N+](=O)[O-])ccc1N1CCOCC1,12.7% (inactive)
7,CC(C)C(=O)NC(c1cccs1)c1cc([N+](=O)[O-])c2cccnc2c1O (stereo not given),7.53% (inactive)
8,CCCC(=O)NC(c1ccco1)c1cc([N+](=O)[O-])c2cccnc2c1O (stereo not given),4.57% (inactive)
9,CC(C)C(=O)NC(c1ccccc1)c1cc([N+](=O)[O-])c2cccnc2c1O (stereo not given),3.43% (inactive)
10,CC(=O)NC(c1ccc(C)cc1)c1cc([N+](=O)[O-])c2cccnc2c1O (stereo not given),22% (inactive)
11,CCC(=O)NC(c1ccc(C)cc1)c1cc([N+](=O)[O-])c2cccnc2c1O (stereo not given),27.3% (inactive)
12,CCCC(=O)NC(c1cccs1)c1cc(Cl)c2cccnc2c1O (stereo not given),-9.38% (inactive)
13,Cc1ccc(NC(=O)c2cc(-c3ccccc3)n[nH]2)cc1,-9.32% (inactive)
14,COc1ccc(NC(=O)CSc2nnc(C(C)C)n2N)cc1,2.67% (inactive)
15,O=C(Cn1c2c(c(=O)n3ncnc13)CCC2)N/N=C/c1ccc(Cl)cc1,-0.52% (inactive)
16,CCn1ncc(Br)c1C(=O)Nc1nccs1,8% (inactive)
17,COC(=O)/C=C/c1ccc(OC(=O)c2ccncc2)cc1,-0.93% (inactive)
18,CC(=O)C1=C(c2ccccc2)OC(N)=C(C#N)C1c1ccccc1C (stereo not given),7.47% (inactive)
19,Cn1c(CC(=O)Nc2ccccc2F)nnc1SCC(=O)NC1CCCC1,4.61% (inactive)
20,O=[N+]([O-])c1ccc2c(c1)C(=Nc1ccccc1)c1ccccc1-2,19.1% (inactive)
21,Cc1cccc(N=C2NC(=O)c3cc([N+](=O)[O-])ccc32)c1,-0.91% (inactive)
22,COc1ccc(CCNCc2ccccc2F)cc1,-20.5% (inactive)
23,COc1ccc(CCNCc2ccccc2)cc1,-9.83% (inactive)
24,COc1ccc(C(=O)NCCC2=CCCCC2)cc1,-1.2% (inactive)

row,Structure (SMILES),inhibition
1,COc1ccc(CC(=O)NCCC2=CCCCC2)cc1,10.7% (inactive)
2,CCN1C[C@@H]2[C@@H]3C(=O)N(Cc4ccccc4)C(=O)[C@@H]3[C@](CC)(C(=O)OC)N2C1=NC1CCCCC1,-28.6% (inactive)
3,Cc1ccc(NC(=O)C2CCN(S(=O)(=O)c3ccc4c(c3)C(C)(C)C(=O)N4C)CC2)c(C)c1,8.27% (inactive)
4,CCCn1c(N)c(N(CCOC)C(=O)COC(=O)CSc2cc(C)c3ccccc3n2)c(=O)[nH]c1=O,-17.1% (inactive)
5,CN1C(=O)/C(=C\c2ccccc2OCc2ccccc2)SC1=S,10.4% (inactive)
6,Cc1cc(/C=C2\SC(=S)N(C)C2=O)c(C)n1-c1ccccc1O,6.77% (inactive)
7,COc1ccc(O)c(/C=C2/SC(=S)N(Cc3ccccc3)C2=O)c1,8.37% (inactive)
8,Cc1cc(/C=C2\SC(=S)N(C)C2=O)c(C)n1-c1cccc(O)c1,-1.47% (inactive)
9,CC(=O)c1c(C)[nH]c(C(=O)NC2=NCCS2)c1C,7.87% (inactive)
10,O=C(CN1C(=O)NC2(CCCCC2)C1=O)Nc1cc(C(F)(F)F)ccc1N1CCOCC1,-9.76% (inactive)
11,COc1ccccc1Oc1c(C)oc2c(CN(C)C)c(O)ccc2c1=O,12.9% (inactive)
12,COc1ccc(N/N=C(\C#N)C(=N)N2CCOCC2)cc1,0.407% (inactive)
13,CCCCSCc1[nH]c(=O)[nH]c1C(=O)CCCCC(=O)OCC,1.07% (inactive)
14,Cc1[nH]c(=O)[nH]c(=O)c1CSCC(=O)OCC(=O)Nc1ccccn1,-14.1% (inactive)
15,O=C(CCCC(=O)OCC(=O)NC1CCCC1)Nc1ccccn1,-6.66% (inactive)
16,CCOC(=O)CCCCC(=O)c1[nH]c(=O)[nH]c1CSCCO,12.6% (inactive)
17,O=C(CP(=O)(O)CC(=O)c1ccccc1)c1ccccc1,5.59% (inactive)
18,O=C1c2cccnc2C(=O)N1CNc1ccc(Cl)cc1,3.28% (inactive)
19,COc1cccc(C(=O)NCCS(=O)(=O)NCc2cccnc2)c1,-2.08% (inactive)
20,CC(C)CCNC(=O)C(CC(C)C)N(Cc1ccc2c(c1)OCO2)C(=O)c1snc(C(N)=O)c1N (stereo not given),6.77% (inactive)
21,C=CCC1(C#N)C(SC)=NC2=C(C(=O)CC(C)(C)C2)C1c1ccc(Br)cc1 (stereo not given),-5.14% (inactive)
22,O=C(CN1C(=O)COc2ccccc21)Nc1ccccc1F,2.27% (inactive)
23,O=C(CN1C(=O)COc2ccccc21)Nc1ccc2c(c1)OCCO2,0.43% (inactive)
